Results: ChEMBL document CHEMBL1961873, “Compounds: GSK PKIS; Assays: Nanosyn kinase panel” (2012)

Legend:
[1] = target: Protein kinase C gamma type (Homo sapiens) (UniProt P05129); details: at 1 µM;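 note: each value is an averaged percent inhibition of the enzyme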
[2] = target: T1, Protein kinase C iota type (Homo sapiens) (UniProt P41743); details: at 0.1 µM
T1 sequence (whole entry): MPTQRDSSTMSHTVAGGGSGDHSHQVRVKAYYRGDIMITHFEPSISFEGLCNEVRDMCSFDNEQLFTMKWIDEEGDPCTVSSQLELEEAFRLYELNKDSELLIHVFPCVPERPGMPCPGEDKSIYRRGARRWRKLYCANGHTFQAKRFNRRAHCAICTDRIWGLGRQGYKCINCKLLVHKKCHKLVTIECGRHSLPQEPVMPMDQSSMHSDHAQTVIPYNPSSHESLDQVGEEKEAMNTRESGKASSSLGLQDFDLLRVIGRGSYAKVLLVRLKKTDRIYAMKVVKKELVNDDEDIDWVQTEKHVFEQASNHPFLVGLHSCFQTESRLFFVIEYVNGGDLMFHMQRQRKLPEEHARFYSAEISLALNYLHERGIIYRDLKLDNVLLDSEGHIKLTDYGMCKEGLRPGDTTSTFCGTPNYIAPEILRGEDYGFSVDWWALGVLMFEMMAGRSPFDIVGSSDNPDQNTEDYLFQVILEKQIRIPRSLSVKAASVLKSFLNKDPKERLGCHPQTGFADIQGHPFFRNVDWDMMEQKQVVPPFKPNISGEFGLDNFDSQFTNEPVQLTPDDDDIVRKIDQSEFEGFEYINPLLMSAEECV

[3] = target: T1, Protein kinase C iota type (Homo sapiens); details: at 1 µM
[4] = target: Protein kinase C theta type (Homo sapiens) (UniProt Q04759); details: at 0.1 µM
Chain of Protein kinase C theta type (Homo sapiens) (Q04759 whole entry, looked up): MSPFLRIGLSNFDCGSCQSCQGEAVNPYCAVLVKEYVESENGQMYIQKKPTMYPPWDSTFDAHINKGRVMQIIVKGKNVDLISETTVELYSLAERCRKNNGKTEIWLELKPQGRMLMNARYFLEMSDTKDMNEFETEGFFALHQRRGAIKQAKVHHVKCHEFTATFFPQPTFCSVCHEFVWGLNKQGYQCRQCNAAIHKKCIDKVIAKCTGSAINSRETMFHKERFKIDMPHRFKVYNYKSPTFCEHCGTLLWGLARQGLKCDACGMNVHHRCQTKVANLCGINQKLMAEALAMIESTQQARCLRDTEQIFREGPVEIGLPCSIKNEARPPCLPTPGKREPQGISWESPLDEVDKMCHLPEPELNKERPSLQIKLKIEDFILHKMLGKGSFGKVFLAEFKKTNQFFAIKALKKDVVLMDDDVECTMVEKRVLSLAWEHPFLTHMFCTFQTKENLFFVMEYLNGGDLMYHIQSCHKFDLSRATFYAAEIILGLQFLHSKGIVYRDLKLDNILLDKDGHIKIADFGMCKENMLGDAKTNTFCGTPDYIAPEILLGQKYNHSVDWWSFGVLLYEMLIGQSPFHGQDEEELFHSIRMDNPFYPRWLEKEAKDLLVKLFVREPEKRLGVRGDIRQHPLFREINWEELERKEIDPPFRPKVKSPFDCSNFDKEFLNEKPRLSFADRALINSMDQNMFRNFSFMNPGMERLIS

[5] = target: Protein kinase C theta type (Homo sapiens) (UniProt Q04759); details: at 1 µM
[6] = target: Protein kinase C beta type (Homo sapiens) (UniProt P05771); details: at 0.1 µM
Chain of Protein kinase C beta type (Homo sapiens) (P05771 2-671 limits assumed): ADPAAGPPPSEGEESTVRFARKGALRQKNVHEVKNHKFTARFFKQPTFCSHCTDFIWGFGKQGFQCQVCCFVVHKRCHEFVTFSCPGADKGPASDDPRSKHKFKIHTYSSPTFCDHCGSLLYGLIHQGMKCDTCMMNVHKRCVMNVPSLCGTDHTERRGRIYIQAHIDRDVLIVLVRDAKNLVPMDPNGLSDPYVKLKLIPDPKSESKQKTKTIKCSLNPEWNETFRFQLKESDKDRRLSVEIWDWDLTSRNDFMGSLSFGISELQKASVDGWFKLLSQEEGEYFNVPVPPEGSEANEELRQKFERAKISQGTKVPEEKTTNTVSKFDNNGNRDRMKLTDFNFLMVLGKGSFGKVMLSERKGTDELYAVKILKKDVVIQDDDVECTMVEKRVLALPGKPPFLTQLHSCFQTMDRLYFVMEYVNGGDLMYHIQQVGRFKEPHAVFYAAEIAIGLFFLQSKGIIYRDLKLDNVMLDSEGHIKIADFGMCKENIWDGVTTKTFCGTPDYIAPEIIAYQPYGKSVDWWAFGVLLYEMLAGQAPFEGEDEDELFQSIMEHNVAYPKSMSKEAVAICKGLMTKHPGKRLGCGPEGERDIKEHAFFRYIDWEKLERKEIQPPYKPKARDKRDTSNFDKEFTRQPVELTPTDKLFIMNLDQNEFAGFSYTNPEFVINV

[7] = target: Protein kinase C beta type (Homo sapiens) (UniProt P05771); details: at 1 µM
[8] = target: T2, Serine/threonine-protein kinase D1 (Homo sapiens) (UniProt Q15139); details: at 0.1 µM
T2 sequence (whole entry): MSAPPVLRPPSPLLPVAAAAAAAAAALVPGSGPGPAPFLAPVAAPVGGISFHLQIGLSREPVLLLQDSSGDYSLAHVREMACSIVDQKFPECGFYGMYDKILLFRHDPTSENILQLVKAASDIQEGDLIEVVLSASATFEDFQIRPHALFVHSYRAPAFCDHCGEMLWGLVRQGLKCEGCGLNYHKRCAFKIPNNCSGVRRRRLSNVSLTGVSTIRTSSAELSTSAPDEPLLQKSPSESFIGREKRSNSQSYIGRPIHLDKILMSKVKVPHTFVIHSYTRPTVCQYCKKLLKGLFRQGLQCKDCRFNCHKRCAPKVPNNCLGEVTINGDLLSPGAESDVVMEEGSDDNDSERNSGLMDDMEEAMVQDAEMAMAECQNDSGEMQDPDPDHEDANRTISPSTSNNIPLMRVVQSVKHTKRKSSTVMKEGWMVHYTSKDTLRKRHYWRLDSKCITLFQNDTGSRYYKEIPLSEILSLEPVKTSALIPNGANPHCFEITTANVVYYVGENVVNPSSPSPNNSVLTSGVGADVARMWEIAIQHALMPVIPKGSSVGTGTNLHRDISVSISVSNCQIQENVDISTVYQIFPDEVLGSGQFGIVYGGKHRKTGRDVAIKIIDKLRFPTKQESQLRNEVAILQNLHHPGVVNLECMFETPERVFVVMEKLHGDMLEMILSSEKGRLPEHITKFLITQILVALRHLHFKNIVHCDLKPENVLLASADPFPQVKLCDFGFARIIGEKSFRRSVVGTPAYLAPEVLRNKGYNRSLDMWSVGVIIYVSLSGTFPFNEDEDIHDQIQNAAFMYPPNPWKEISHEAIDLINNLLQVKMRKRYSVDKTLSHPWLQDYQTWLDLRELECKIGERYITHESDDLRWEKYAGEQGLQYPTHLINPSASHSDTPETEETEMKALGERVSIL

[9] = target: T2, Serine/threonine-protein kinase D1 (Homo sapiens); details: at 1 µM
[10] = target: T3, Serine/threonine-protein kinase D2 (Homo sapiens) (UniProt Q9BZL6); details: at 0.1 µM
T3 sequence (whole entry): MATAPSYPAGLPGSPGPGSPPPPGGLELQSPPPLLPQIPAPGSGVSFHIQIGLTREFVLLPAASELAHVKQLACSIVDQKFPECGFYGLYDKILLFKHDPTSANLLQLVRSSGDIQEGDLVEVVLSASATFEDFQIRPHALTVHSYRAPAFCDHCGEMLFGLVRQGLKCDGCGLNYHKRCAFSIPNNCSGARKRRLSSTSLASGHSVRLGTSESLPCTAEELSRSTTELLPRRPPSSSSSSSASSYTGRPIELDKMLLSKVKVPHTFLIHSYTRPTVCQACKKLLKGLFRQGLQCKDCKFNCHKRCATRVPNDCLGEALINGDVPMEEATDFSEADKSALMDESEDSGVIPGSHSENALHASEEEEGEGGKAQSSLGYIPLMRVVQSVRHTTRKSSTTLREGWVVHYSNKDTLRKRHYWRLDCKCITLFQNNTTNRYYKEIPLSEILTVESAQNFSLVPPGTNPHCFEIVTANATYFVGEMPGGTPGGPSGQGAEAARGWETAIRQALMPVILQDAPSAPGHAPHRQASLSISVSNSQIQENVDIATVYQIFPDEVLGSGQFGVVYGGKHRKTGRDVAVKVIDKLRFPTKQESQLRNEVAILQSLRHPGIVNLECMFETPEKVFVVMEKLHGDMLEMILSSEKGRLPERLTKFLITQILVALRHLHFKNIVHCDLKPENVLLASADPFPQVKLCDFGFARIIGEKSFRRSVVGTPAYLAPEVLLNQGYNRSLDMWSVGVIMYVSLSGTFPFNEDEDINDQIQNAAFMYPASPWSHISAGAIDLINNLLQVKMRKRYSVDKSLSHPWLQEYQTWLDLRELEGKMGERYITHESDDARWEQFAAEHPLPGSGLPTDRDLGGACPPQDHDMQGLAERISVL

[11] = target: T3, Serine/threonine-protein kinase D2 (Homo sapiens); details: at 1 µM
[12] = target: T4, Serine/threonine-protein kinase D3 (Homo sapiens) (UniProt O94806); details: at 0.1 µM
T4 sequence (whole entry): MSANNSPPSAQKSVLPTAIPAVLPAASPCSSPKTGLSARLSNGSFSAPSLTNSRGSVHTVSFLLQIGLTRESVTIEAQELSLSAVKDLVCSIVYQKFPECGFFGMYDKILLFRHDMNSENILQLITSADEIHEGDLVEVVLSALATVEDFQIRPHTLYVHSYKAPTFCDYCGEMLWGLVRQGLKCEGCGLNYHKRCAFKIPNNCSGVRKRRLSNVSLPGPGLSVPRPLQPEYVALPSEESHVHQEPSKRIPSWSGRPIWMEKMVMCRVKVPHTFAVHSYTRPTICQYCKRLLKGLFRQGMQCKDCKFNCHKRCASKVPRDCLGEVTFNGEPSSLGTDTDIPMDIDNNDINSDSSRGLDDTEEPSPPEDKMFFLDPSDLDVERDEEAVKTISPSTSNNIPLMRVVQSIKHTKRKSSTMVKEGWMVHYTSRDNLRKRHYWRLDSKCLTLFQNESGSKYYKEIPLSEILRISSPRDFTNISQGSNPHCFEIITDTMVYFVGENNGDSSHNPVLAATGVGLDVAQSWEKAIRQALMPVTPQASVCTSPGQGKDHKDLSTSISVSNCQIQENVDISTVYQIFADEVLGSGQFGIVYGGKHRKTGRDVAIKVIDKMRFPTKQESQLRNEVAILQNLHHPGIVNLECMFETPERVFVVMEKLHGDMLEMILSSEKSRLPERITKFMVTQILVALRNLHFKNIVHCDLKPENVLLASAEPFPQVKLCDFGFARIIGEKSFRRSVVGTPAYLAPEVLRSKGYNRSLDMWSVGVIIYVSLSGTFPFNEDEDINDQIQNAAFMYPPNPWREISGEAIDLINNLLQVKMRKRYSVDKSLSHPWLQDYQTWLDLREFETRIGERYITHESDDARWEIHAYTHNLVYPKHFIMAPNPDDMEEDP

[13] = target: T4, Serine/threonine-protein kinase D3 (Homo sapiens); details: at 1 µM
[14] = target: T5, cGMP-dependent protein kinase 1 (Homo sapiens) (UniProt Q13976); details: at 0.1 µM
T5 sequence (whole entry): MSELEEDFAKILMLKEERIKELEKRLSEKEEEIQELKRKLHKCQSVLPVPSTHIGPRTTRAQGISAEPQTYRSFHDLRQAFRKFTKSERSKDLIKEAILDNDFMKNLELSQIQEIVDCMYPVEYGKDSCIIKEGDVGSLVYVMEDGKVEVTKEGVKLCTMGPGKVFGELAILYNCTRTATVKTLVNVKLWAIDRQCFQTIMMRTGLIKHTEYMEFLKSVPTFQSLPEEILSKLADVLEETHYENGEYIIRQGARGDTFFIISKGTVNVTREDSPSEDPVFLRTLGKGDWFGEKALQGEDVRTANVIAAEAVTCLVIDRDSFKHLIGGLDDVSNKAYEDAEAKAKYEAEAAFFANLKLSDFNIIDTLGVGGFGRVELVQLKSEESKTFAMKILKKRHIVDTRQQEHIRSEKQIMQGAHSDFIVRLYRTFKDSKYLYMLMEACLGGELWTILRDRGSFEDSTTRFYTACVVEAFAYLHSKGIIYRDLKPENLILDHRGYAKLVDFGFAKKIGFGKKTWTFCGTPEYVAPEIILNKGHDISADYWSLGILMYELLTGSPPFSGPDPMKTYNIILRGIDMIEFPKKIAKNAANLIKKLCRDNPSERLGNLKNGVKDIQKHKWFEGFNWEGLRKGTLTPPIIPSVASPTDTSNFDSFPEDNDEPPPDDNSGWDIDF

[15] = target: T5, cGMP-dependent protein kinase 1 (Homo sapiens); details: at 1 µM
[16] = target: T6, cGMP-dependent protein kinase 2 (Homo sapiens) (UniProt Q13237); details: at 0.1 µM
T6 sequence (whole entry): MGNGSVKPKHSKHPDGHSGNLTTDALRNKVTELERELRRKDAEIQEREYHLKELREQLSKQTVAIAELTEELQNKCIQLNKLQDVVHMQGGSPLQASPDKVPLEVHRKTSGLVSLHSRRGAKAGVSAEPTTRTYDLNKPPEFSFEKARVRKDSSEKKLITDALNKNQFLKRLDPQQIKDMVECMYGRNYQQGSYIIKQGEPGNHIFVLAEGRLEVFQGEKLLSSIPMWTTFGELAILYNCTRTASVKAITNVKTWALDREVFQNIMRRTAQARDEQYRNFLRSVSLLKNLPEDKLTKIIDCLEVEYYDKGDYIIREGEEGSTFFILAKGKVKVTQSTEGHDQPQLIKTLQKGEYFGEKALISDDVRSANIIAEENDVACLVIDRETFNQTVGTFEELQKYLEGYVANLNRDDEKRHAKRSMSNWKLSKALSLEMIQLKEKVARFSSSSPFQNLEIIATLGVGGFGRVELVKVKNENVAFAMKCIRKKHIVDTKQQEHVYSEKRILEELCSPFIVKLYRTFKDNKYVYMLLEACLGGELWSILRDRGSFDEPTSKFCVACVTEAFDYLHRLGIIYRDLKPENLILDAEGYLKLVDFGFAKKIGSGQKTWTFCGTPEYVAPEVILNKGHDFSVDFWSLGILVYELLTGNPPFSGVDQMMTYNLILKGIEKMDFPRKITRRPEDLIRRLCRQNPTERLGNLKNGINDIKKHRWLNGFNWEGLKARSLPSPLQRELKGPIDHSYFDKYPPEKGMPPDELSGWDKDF

[17] = target: T6, cGMP-dependent protein kinase 2 (Homo sapiens); details: at 1 µM
[18] = target: T7, cAMP-dependent protein kinase catalytic subunit PRKX (Homo sapiens) (UniProt P51817); details: at 0.1 µM
T7 sequence (whole entry): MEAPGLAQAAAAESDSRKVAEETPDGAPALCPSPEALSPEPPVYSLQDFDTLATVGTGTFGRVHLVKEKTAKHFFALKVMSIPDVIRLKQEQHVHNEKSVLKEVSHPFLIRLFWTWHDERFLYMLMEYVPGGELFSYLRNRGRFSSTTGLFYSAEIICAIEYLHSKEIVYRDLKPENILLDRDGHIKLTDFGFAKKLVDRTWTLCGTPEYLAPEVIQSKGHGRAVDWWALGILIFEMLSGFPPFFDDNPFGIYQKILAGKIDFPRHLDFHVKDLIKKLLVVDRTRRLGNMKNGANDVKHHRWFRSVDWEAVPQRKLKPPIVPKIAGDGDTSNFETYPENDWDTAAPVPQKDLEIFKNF

[19] = target: T7, cAMP-dependent protein kinase catalytic subunit PRKX (Homo sapiens); details: at 1 µM
[20] = target: Rho-associated protein kinase 1 (Homo sapiens) (UniProt Q13464); details: at 0.1 µM;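 note: values are mean percent inhibition of ROCK1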
Chain of Rho-associated protein kinase 1 (Homo sapiens) (Q13464 2-1354 limits assumed): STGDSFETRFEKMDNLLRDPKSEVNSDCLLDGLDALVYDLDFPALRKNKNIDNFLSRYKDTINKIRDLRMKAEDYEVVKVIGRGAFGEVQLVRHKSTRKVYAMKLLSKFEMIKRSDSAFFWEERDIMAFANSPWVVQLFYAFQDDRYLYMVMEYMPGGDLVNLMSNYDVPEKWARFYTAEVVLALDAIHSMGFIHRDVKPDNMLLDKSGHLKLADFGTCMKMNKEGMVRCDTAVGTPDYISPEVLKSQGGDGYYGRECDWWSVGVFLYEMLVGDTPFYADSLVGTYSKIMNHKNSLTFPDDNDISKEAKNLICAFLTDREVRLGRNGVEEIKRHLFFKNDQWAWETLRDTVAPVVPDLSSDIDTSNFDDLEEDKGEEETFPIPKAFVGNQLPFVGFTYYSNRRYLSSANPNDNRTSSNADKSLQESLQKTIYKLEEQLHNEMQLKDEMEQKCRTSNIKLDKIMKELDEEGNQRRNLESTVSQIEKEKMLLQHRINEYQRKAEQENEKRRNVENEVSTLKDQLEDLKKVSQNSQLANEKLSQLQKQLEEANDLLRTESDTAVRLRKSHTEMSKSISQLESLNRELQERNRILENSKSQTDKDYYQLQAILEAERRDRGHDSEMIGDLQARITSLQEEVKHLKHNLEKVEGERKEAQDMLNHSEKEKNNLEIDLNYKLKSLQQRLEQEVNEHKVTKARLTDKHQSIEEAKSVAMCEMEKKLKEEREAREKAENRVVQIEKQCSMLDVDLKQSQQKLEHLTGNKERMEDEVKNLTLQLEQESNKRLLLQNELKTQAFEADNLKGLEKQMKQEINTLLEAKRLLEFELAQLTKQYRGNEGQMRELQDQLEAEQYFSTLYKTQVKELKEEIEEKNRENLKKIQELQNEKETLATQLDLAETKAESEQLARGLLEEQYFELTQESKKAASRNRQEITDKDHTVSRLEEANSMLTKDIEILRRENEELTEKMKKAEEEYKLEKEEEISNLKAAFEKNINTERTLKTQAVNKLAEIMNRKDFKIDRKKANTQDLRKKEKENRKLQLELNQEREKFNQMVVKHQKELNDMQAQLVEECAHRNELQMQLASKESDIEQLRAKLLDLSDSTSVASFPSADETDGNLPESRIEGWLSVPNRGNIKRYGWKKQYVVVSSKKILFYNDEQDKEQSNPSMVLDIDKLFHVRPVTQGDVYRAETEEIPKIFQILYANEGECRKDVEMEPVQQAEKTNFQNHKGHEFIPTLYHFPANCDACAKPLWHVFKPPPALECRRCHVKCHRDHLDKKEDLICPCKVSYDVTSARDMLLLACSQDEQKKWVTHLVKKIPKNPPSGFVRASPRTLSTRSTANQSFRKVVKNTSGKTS

## O=C1Nc2ccc(-c3cccnc3)cc2C1=Cc1cc(Br)c(O)c(Br)c1
[1]
  inhibition: 6.29%
[2]
  inhibition: 1.6%
[3]
  inhibition: 3.35%
[4]
  inhibition: 1.77%
[5]
  inhibition: 2.57%
[6]
  inhibition: 0.86%
[7]
  inhibition: 1.44%
[8]
  inhibition: 2.94%
[9]
  inhibition: 4.25%
[10]
  inhibition: 3.88%
[11]
  inhibition: 4.38%
[12]
  inhibition: 4.62%
[13]
  inhibition: 5.23%
[14]
  inhibition: 4.28%
[15]
  inhibition: 11%
[16]
  inhibition: 2.46%
[17]
  inhibition: 4.63%
[18]
  inhibition: 1.55%
[19]
  inhibition: -0.22%
[20]
  inhibition: 1.68%

## CN(C)C(=O)O[C@H]1CN[C@H](C#Cc2cc3ncnc(Nc4ccc(OCc5cccc(F)c5)c(Cl)c4)c3s2)C1
[1]
  inhibition: 0.1%
[2]
  inhibition: 0.58%
[3]
  inhibition: 1.07%
[4]
  inhibition: 1.43%
[5]
  inhibition: 0.06%
[6]
  inhibition: 1.29%
[7]
  inhibition: 1.12%
[8]
  inhibition: 2.38%
[9]
  inhibition: 2.68%
[10]
  inhibition: 2.3%
[11]
  inhibition: 1.92%
[12]
  inhibition: 2.56%
[13]
  inhibition: 2.75%
[14]
  inhibition: 2.24%
[15]
  inhibition: 6.88%
[16]
  inhibition: -0.06%
[17]
  inhibition: 5.82%
[18]
  inhibition: 1.35%
[19]
  inhibition: 3.67%
[20]
  inhibition: 1.82%

## Cc1ccc(NC(=O)CC2CC2)cc1-c1ccc(C(=O)NCC2CC2)cc1
[1]
  inhibition: 6.55%
[2]
  inhibition: 0.93%
[3]
  inhibition: -0.03%
[4]
  inhibition: 2.09%
[5]
  inhibition: 2.23%
[6]
  inhibition: 1%
[7]
  inhibition: 2.35%
[8]
  inhibition: 2.3%
[9]
  inhibition: 3.9%
[10]
  inhibition: 2.89%
[11]
  inhibition: 3.78%
[12]
  inhibition: 3.15%
[13]
  inhibition: 3.66%
[14]
  inhibition: 2.45%
[15]
  inhibition: 1.88%
[16]
  inhibition: 1.38%
[17]
  inhibition: 2.64%
[18]
  inhibition: 1.92%
[19]
  inhibition: 2.19%
[20]
  inhibition: 1%
